# A selection: hits, their analogues and other compounds. The true share with any hit is near 4.1%.
# Rv3671c protease = Rv3671c serine protease inhibitors, primary screen, biochemical, fluorescence polarization, M. tuberculosis H37Rv. P9WHR9. inhibition, % at 5.96 µM. hit rate 0.048% among 320,000. AID 2606, 2010; in the data active = inhibition above about 38%;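 note: extracellular domain of Rv3671c used as enzyme; 0% = enzyme with DMSO and 100% = no enzyme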
# Mtb FBA inh = Mtb FBA enzyme inhibitors, primary screen, biochemical, fluorescence, strain H37Rv; hit rate 2.3% among 360,000; inhibition, % at 1 µM; purified M. tuberculosis FBA, fluorescence read-out; in the data active = inhibition above about 27%;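 note: 0% = vehicle and 100% = reference inhibitor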
# RecA splice inh = Mtb RecA intein splicing inhibitors, primary screen, biochemical, fluorescence, HTS | Protein RecA (Mycobacterium tuberculosis (strain ATCC 25618 / H37Rv)), P9WHJ3 | cell-free RecA intein splicing | inhibition, % (concentration not given with the values) | hit rate 0.75% among 290,000 | AID 2221, 2009; in the data active = inhibition above about 30%;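 note: 0% = vehicle wells and 100% = reference inhibitor control wells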
# Mtb UGM inh = M. tuberculosis UGM enzyme inhibitors, primary screen, biochemical, fluorescence polarization, single point. hit rate 0.06% among 320,000. inhibition, % at 10 µM. UDP-galactopyranose mutase (Mycobacterium tuberculosis (strain ATCC 25618 / H37Rv)), …. purified UGM, fluorescence polarization probe displacement; in the data active = inhibition above about 10%, passing the limit was not always enough
# Target sequence (P9WIQ1 whole entry, looked up): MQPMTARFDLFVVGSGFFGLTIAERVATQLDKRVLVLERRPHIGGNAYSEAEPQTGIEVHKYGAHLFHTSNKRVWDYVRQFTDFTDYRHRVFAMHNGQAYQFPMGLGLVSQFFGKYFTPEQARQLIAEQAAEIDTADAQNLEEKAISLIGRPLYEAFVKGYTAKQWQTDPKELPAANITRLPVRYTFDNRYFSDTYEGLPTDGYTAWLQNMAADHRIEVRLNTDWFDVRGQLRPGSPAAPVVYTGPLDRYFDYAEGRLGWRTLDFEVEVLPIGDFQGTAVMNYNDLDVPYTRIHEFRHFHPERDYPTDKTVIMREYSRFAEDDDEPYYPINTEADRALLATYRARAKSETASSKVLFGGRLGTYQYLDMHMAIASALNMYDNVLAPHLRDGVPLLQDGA
# GDH-TPI counter = GDH-TPI coupling enzyme inhibitors, primary screen, artefact control for M. tuberculosis FBA inhibitor project, biochemical, absorbance, full deck; GDH-TPI coupled enzyme counterscreen, NADH absorbance; inhibition, % at 4.8 µM; hit rate 1.2% among 360,000; in the data active = inhibition above about 30%;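 note: 0% = DMSO wells and 100% = wells lacking the enzyme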
# BH1578 lux ind = inducers of Vibrio cholerae quorum light production without autoinducers, primary screen, BH1578 luxS cqsA deficient, single point. V. cholerae BH1578 lux reporter, luminescence, 6 h. activation, % at 18.7 µM. hit rate 0.16% among 350,000. AID 588436, 2011; in the data active = activation mostly above about 9.7%, no sharp cut-off
# The depositor's hits bear a star; i = inactive; / = no result shown; + = active, no number.
SMILES,Rv3671c protease,Mtb FBA inh,RecA splice inh,Mtb UGM inh,GDH-TPI counter,BH1578 lux ind
O=C(CCl)Nc1cccc(-c2cnc3ccccc3n2)c1,-16,4,46*,-2,11,2
Cc1ccc2ncc(NC(=O)c3ccc(F)cc3)c(=O)n2c1,0,-1,2,1,33*,i
CCCC(=O)Nc1nc2ccc(OC)cc2s1,3,0,-5,-1,6,0
CCOC(=O)CSc1n[nH]c(NC(=O)c2cccc(C(F)(F)F)c2)n1,1,2,50*,2,-2,0
C=CCn1c(=O)[nH]c2cc(C(=O)N3CCN(c4ccc(C(C)=O)cc4)CC3)ccc2c1=O,-4,-1,2,1,36*,i
CCNc1nc(Cl)nc(-c2cn(-c3ccccc3)c3ccccc23)n1,-7,6,-2,-1,28,i
CC(=O)c1ccc(N2CCN(S(=O)(=O)c3c(C)[nH]c(C)c3C(=O)N3CCCCC3)CC2)cc1,1,1,-3,3,34*,0
CNc1cc(-c2ccc(OC)c(OC)c2)ncn1,/,24,/,/,13,0
O=C(c1cc2c(=O)n3ccccc3nc2s1)N1CCN(c2cccc(Cl)c2)CC1,-19,13,-3,0,16,0
Cn1cc(C(=O)N/N=C/C=C/c2ccccc2)ccc1=O,3,-4,-1,-1,40*,i
N#CC1=C(N)n2c(s/c(=C\c3ccco3)c2=O)=C(C#N)C1c1ccco1 (centres undefined),8,-1,4,3,33*,0
O=C(CCN1C(=O)/C(=C/c2ccc(F)cc2)SC1=S)Nc1cc([N+](=O)[O-])ccc1O,-4,0,22,-1,-3,1
Oc1ccc(Cl)cc1CN1CCN(Cc2ccccc2)CC1,-2,-12,0,-3,63*,i
Cc1ccc(S(=O)(=O)c2c(N)n(CCCN(C)C)c3nc4ccccc4nc23)cc1,0,128*,-40,4,42*,i
N#CC1=C2SC=C(c3ccc(Br)cc3)N2CCCC1=O,-14,-1,2,0,3,-1
CN(C(=O)COC(=O)CSc1cc(Cl)ccc1Cl)c1c(N)n(Cc2ccccc2)c(=O)[nH]c1=O,-7,-2,1,/,-6,-1
CCOC(=O)C1=CCN(S(=O)(=O)c2ccccc2Cl)C1c1ccc(C)cc1 (centres undefined),/,-2,/,/,/,/
Cc1ccc(Nc2nc(NCC3CCCO3)nc(N)c2[N+](=O)[O-])cc1 (centres undefined),-6,9,-5,0,25,-3
CCS(=O)(=O)c1ccc(C=NNc2nc3ccccc3o2)cc1,/,-2,/,/,37*,/
Cc1ccc(S(=O)(=O)N2CCOCC2)cc1NC(=O)CSc1nnc(C2CC2)n1C1CC1,1,-1,/,1,-7,i
Cc1cccc(OCCN2CSC(=S)N(C)C2)c1,-6,-2,42*,0,-5,i
CCOC(=O)c1ccccc1NC(=O)c1cc2sccc2n1C,-7,7,-2,1,32*,0
COc1ccc2ccc3cccc[n+]3c2c1,/,134*,/,/,-2,0
BrC(/C=N/N1CCN(Cc2ccccc2)CC1)=C/c1ccccc1,-5,0,10,0,31*,-2
O=C(O)COc1ccc2c(c1)O/C(=C\c1ccco1)C2=O,-2,1,-4,0,20,i
SMILES,Rv3671c protease,Mtb FBA inh,RecA splice inh,Mtb UGM inh,GDH-TPI counter,BH1578 lux ind
O=Cc1cc2cc3c(cc2nc1Cl)OCCO3,-8,/,2,-5,/,/
CCOC(CNC(=O)c1[nH]c(C(F)(F)F)nc1-c1ccccc1)OCC,/,2,/,/,/,/
COc1cc2c(cc1NCc1ccccn1)oc1ccccc12,-4,29*,2,-1,0,i
COc1ccccc1-c1nnn(CC#N)n1,-5,4,0,-1,-2,20*
COc1ccc(CCNc2oc(-c3cccc4ccccc34)nc2P(=O)(OC)OC)cc1OC,3,188*,-7,-1,16,0
CC(/C=N/n1cnnc1)=C\c1ccco1,-8,1,3,-1,39*,0
c1ccc(N2CCN(c3cnccn3)CC2)nc1,-10,4,1,1,11,-1
CC(O)CC(=O)NOCc1ccccc1 (centres undefined),/,-3,/,/,-1,i
COc1ccc(CCN2CC(C(=O)NCc3nc4ccccc4n3C)CCC2=O)cc1 (centres undefined),-6,3,/,2,-8,i
Cc1cc(C)n(C(=O)c2cc3ccccc3c(=O)o2)n1,-4,2,1,-2,3,17*
CN(C)/C=C1\N=C(c2cccs2)OC1=O,-11,-1,1,-1,49*,-1
Cc1ccnc(NC(=O)CCC(=O)N(Cc2ccco2)C(C(=O)NC(C)C)c2ccc(F)cc2)c1 (centres undefined),4,-1,1,2,2,-1
COc1cc(-c2cc(C(=O)Nc3ccc(C)c(S(=O)(=O)N4CCOCC4)c3)c3ccccc3n2)cc(OC)c1OC,-62,7,/,1,20,i
CN(C)CCNc1nc(-c2ccccc2CO)c2sccc2n1,/,13,/,/,8,-1
CCc1cc2c(CN3CCN(CC)CC3)cc(=O)oc2cc1O,5,+,-381,0,16,0
CC(=O)Nc1oc(-c2cccc3ccccc23)nc1C#N,-8,164*,/,-1,5,0
COc1cccc(N2CCN(S(=O)(=O)c3cn(C)cn3)CC2)c1,3,0,0,6,15,0
CC1(C)N=C(N)NC(=NCCCOc2ccc([N+](=O)[O-])cc2)N1,/,-1,/,/,/,/
CCOC(=O)c1oc2c(CN3CCN(C)CC3)c(O)ccc2c(=O)c1-c1ccccc1OC,3,-4,-1,-2,15,0
Cn1c2ccccc2c2cc(/C=C(\NC(=O)c3ccccc3)C(=O)O)ccc21,-4,-3,0,4,35*,i
CCCc1cnc(N2CCN(C(=O)c3ccc(OC)cc3)CC2)nc1,-3,2,1,-2,2,i
CC(C(=O)N1CCc2ccccc21)N(C)CC(=O)Nc1ccccc1Cl (centres undefined),5,2,/,3,0,3

# Bioassay records as filed in PubChem BioAssay.
